# Measured values taken from PubChem BioAssay (Tox21).
# Several values for one entry are separate records, joined by “and”; a condition that tells them apart may be missing. Equal values may be shown once. Inconclusive results are not listed. A number with no mark means an inactive call. Activity calls are given as the source filed them. The call rests on the fitted dose curve; in most records, active means well fitted cell-killing curve with a large enough effect in the repeat runs; inconclusive means weak or mixed curves, or effect the other way; inactive means flat fitted curve, though single readings scatter.
# Experiment: Nuclear factor erythroid 2-related factor 2/antioxidant responsive element (Nrf2/ARE) small molecule agonists: qHTS cell viability counter screen in human keratinocytes (AID 1919968); further: nearly all actives have a fitted effect of over 55% in size
# Settings: KeratinoSens HaCaT ARE cells viability, CellTiter-Fluor, 24 h; series mostly up to 92.4 µM; activity change, negative = cytotoxicity: at the top concentration
# From the text: U.S. Tox21 Program National Center for Advancing Translational Sciences [NCATS] Division of Preclinical Innovation [DPI] U.S. Environmental Protection Agency [EPA] National Institutes of Environmental Health Sciences [NIEHS] National Toxicology Program [NTP] U.S. Food and Drug Administration [FDA] Tox21 Assay Overview: Oxidative stress has been implicated in the pathogenesis of a variety of diseases ranging from cancer to neurodegeneration. The antioxidant response element (ARE) signaling pathway plays an important role in the amelioration of oxidative stress. The KeratinoSens (Givaudan, Switzerland) is an in vitro test method which quantifies luciferase induction as a measure of activation of Keap1-Nrf2-antioxidationt/electrophile response element (ARE) dependant pathway in HaCaT human keratinocytes stably transfected with a selectable plasmid. The KeratinoSens assay is a cell-based assay with a reporter cell line to detect potential skin sensitizers by their ability to induce the Nrf2/ARE-response. The activation of the report gene under culture conditions can be detected by ONE-Glo Luciferase Assay System (Promega, Madison, WI). This cell line has been used to screen the Tox21 10K compound library to identify agonists that induce oxidative stress. The cytotoxicity of the Tox21 compound library against the KS-ARE cell line was tested in parallel by measuring the cell viability using CellTiter- Fluor assay system (Promega, Madison, WI) in the same wells.
# Tox21 Assay Protocol Summary: HaCaT derived cell line KeratinoSens were dispensed at 1,500 cells/5uL/well in 1536-well white wall/solid bottom plates using a Multidrop Combi (ThermoFisher Scientific, Waltham, MA) dispenser. After the assay plates were incubated at 37 C/5% CO2 for 5 h, 23 nL of compounds dissolved in DMSO, positive controls or DMSO only was transferred to the assay plate by a pintool workstation (Kalypsys, San Diego, CA). The plates were incubated at 37 C/5% CO2 for 23 h, followed by addition of 1uL/well of CellTiter-Fluor reagent into the assay plates using a Flying Reagent Dispenser (Aurora Discovery, San Diego, CA) for cell viability readout that measures cytotoxicity. After 1 h incubation at 37 C/5% CO2 the fluorescence intensity was measured using a ViewLux (PerkinElmer, Shelton, CT) plate reader.
# On the % scale 0 is the no-effect control and ±100 the full control effect; potency means the concentration at half of the fitted maximal effect.
SMILES,"activity change, negative = cytotoxicity",Potency
O=C(O)[C@@H]1[C@H]2C[C@H]3c4[nH]c5ccccc5c4CCN3C[C@@H]2CC[C@@H]1O,-3.31% [at 42.5 µM],–
O=C(O)c1cc(=O)[nH]c(=O)[nH]1,–,inactive
C=CCOCC(O)CO (stereo not given),-1.45%,–
CC(=O)CCC(C)C,–,inactive
CN(C)CCCNCCC#N,2.35%,–
CCOc1c(N2CCOCC2)cnn(C)c1=O,-0.687% [at 42.5 µM],–
CC1=CCC(=O)O1,1.56%,–
CC(=O)/C=C/c1ccco1,0.0668%,–
Oc1ccc(C(c2ccc(O)cc2)C(Cl)(Cl)Cl)cc1,–,60.9 µM (active) and 54.5 µM (active)
Nc1cc(C(Cl)=C(Cl)Cl)c(S(N)(=O)=O)cc1S(N)(=O)=O,3.51% [at 42.5 µM],–
IC(I)I,–,inactive
CC(C)(c1cc(Br)c(O)c(Br)c1)c1cc(Br)c(O)c(Br)c1,–,43.1 µM (active) and 38.5 µM (active)
CCCCCCCCCCCCCCCCCC(=O)OCC(CC)CCCC (stereo not given),-5.79%,–
CCCCCCCC(OC)OC,0.18% [at 42.5 µM],–
CC(C)(c1cc(Br)c(OCC(Br)CBr)c(Br)c1)c1cc(Br)c(OCC(Br)CBr)c(Br)c1 (stereo not given),8.6% [at 42.5 µM],–
O=C1NC(=O)[C@@]2(CCOc3ccc(F)cc32)N1,2.35% [at 42.5 µM],–
CC(O)Cn1cnc2c1c(=O)n(C)c(=O)n2C (stereo not given),-0.374% [at 42.5 µM],–
O=C(O)c1cccnc1C(=O)O,-0.264%,–
CC1CCC(C(C)(C)S)C(=O)C1 (stereo not given),3.25%,–
CC(=O)OCCCc1ccccc1,6.43%,–

SMILES,"activity change, negative = cytotoxicity",Potency
CO[Si](OC)(OC)c1ccccc1,8.54%,–
CCN(CC)C(=O)C1CN2CCc3cc(OC)c(OC)cc3C2CC1OC(C)=O (stereo not given),-3.88% [at 42.5 µM],–
CC(C)c1cc2c(cc1S(=O)(=O)O)[C@@]1(C)CCC[C@@](C)(C(=O)O)[C@@H]1CC2,-3.46% [at 42.5 µM],–
CCCC(=O)OCC(COC(=O)CCC)OC(=O)CCC,-1.49%,–
C=C(C)C(=O)OCCC(C)OC(=O)C(=C)C (stereo not given),2.85%,–
O=C1c2c(O)ccc(Nc3ccc(CCO)cc3)c2C(=O)c2c([N+](=O)[O-])ccc(O)c21,-19.5%,–
C=C1CC/C=C(\C)CC[C@@H]2[C@@H]1CC2(C)C,3.79%,–
CCOC(=O)OC(=O)OCC,-4.95%,–
NC(=O)NC1N=C([O][Al])NC1=O (stereo not given),0.787% [at 42.5 µM],–
Cc1c(O)cccc1C(=O)N[C@@H](CSc1ccccc1)[C@H](O)CN1C[C@H]2CCCC[C@H]2C[C@H]1C(=O)NC(C)(C)C,–,11.9 µM (active)
CCCCNc1ccccc1,-0.299%,–
CC1(C)C(=O)N(Br)C(=O)N1Cl,3.6%,–
O=CC1CC1,0.606%,–
O=c1[nH][nH]c(=O)c2cc([N+](=O)[O-])ccc12,1.09%,–
CCCCC/C=C/C=C/C=O,–,inactive
Oc1ccc(Sc2ccc(O)cc2)cc1,1.28%,–
CO[Si](C)(C)OC,-1.15%,–
OC[C@H]1O[C@@H](O[C@H]2[C@H](O)[C@@H](O)[C@H](O)O[C@@H]2CO)[C@H](O)[C@@H](O)[C@H]1O,0.474%,–
CCCCCC(CC)OC(=O)CCCOc1ccc(Cl)cc1Cl (stereo not given),0.367%,–
CN(C)c1ccc2nc3ccc(=[N+](C)C)cc-3sc2c1,–,54.5 µM (active)
